# Results published in PubChem BioAssay (NCATS).
# Results filed as inconclusive are left out. Where a call stands in place of a potency, no number is given. Active and inactive are the calls of the source. Calls follow the shape of the dose curve; as a rule, active = well fitted inhibition curve with a large enough effect; inconclusive = small, poorly fitted or top-dose-only effect; inactive = flat fitted curve, though single readings scatter.
# Tested on: 3D7
# Experiment: qHTS profiling for inhibitors of Plasmodium falciparum proliferation (AID 504749); also: nearly all actives have a fitted effect of over 60% in size
# Settings: P. falciparum in erythrocytes, SYBR Green DNA, 72 h; series mostly up to 28.7 µM
# Method in brief: (§1)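 Parasite proliferation within erythrocytes, 72 h exposure. Endpoint: SYBR Green I fluorescence after overnight lysis at room temperature. Controls: 0.29 uM artemisinin, DMSO.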
row,SMILES,Potency
1,O=C(O)c1ccccc1C(=O)Nc1ccc(S(=O)(=O)Nc2nccs2)cc1,inactive
2,CC(=O)NS(=O)(=O)c1ccc(N)cc1,inactive
3,O=C(O)Cn1c(C(=O)Nc2nc(-c3ccccc3Cl)cs2)cc2ccccc21,inactive
4,CC(O)CCCCn1c(=O)c2c(ncn2C)n(C)c1=O (stereo unspecified),inactive
5,CCCCCCCCCCCCCCCCN,inactive
6,CN1CCCN=C1COC(=O)C(O)(c1ccccc1)C1CCCCC1 (stereo unspecified),inactive
7,NS(=O)(=O)c1ccc(C(=O)O)cc1,inactive
8,Cn1c([N+](=O)[O-])cnc1COC(N)=O,inactive
9,O=C(O)c1ccccc1OP(=O)(O)O,inactive
10,c1ccc2[nH]ccc2c1,inactive
11,O=C(OOC(=O)c1ccccc1)c1ccccc1,inactive

# Tested on: 7G8
# Experiment: as above
# Settings: P. falciparum in erythrocytes, SYBR Green DNA, 72 h; series mostly up to 28.7 µM
# Method in brief: as §1
row,SMILES,Potency
1,O=C(O)Cc1ccc(CCNS(=O)(=O)c2ccc(Cl)cc2)cc1,inactive
2,NS(=O)(=O)c1ccc(NC(=O)CCC(=O)O)cc1,inactive
3,C=CCSCC1Nc2cc(Cl)c(S(N)(=O)=O)cc2S(=O)(=O)N1 (stereo unspecified),inactive
4,Cc1cccc(C)c1NC(=O)CC12CCCN1CCC2,inactive
5,CC(=O)Nc1cccc(O)c1,inactive
6,CNCc1ccccc1,inactive
7,COc1ccc(C(=O)NCc2ccc(OCCN(C)C)cc2)cc1OC,inactive
8,C=CCNC(N)=S,inactive
9,NS(=O)(=O)c1cc(-c2nn[nH]n2)c(NCc2cccs2)cc1Cl,inactive
10,CCOc1ccc(C(=O)OCCN(CC)CC)cc1,inactive
11,Cc1c(N(C)C)c(=O)n(-c2ccccc2)n1C,inactive
12,CCc1cccc(CC)c1NC(=O)CN(CC(=O)O)CC(=O)O,inactive
13,COC(=O)c1cccnc1,inactive
14,Cc1ccc(S(=O)(=O)NC(=O)NC2CCCCCCC2)cc1,inactive
15,CCCCCCCCCCCCCCCCC(C(=O)O)C(O)(CC(=O)O)C(=O)O (stereo unspecified),inactive
16,Cn1c(=O)c2c(ncn2CCO)n(C)c1=O,inactive
17,CCCC(O)C(CC)CO (stereo unspecified),inactive
18,CCCCCC(N)=O,inactive

row,SMILES,Potency
1,O=C(O)c1ccc[n+]([O-])c1,inactive
2,CC(CSC(=O)c1ccccc1)C(=O)N1C[C@@H](Sc2ccccc2)C[C@H]1C(=O)O (stereo partly specified),inactive
3,CCOc1cc(NC(C)=O)ccc1C(=O)OC,inactive
4,C[C@@H](N)C(=O)O,inactive
5,NS(=O)(=O)c1cc2c(cc1C(F)(F)F)NCNS2(=O)=O,inactive
6,NC(=O)NS(=O)(=O)c1ccc(N)cc1,inactive
7,O=C(O)c1ccccc1C(=O)Nc1ccc(S(=O)(=O)Nc2nccs2)cc1,inactive
8,CC(=O)NS(=O)(=O)c1ccc(N)cc1,inactive
9,O=C(O)Cn1c(C(=O)Nc2nc(-c3ccccc3Cl)cs2)cc2ccccc21,inactive
10,CC(O)CCCCn1c(=O)c2c(ncn2C)n(C)c1=O (stereo unspecified),inactive
11,CCCCCCCCCCCCCCCCN,inactive
12,CN1CCCN=C1COC(=O)C(O)(c1ccccc1)C1CCCCC1 (stereo unspecified),inactive
13,NS(=O)(=O)c1ccc(C(=O)O)cc1,inactive
14,Cn1c([N+](=O)[O-])cnc1COC(N)=O,inactive
15,O=C(O)c1ccccc1OP(=O)(O)O,inactive
16,c1ccc2[nH]ccc2c1,inactive
17,O=C(OOC(=O)c1ccccc1)c1ccccc1,inactive

# Tested on: AA1029
# Experiment: as above
# Settings: P. falciparum in erythrocytes, SYBR Green DNA, 72 h; series mostly up to 28.7 µM
# Method in brief: as §1
row,SMILES,Potency
1,O=C(O)Cc1ccc(CCNS(=O)(=O)c2ccc(Cl)cc2)cc1,inactive
2,NS(=O)(=O)c1ccc(NC(=O)CCC(=O)O)cc1,inactive
3,C=CCSCC1Nc2cc(Cl)c(S(N)(=O)=O)cc2S(=O)(=O)N1 (stereo unspecified),inactive
4,Cc1cccc(C)c1NC(=O)CC12CCCN1CCC2,inactive
5,CC(=O)Nc1cccc(O)c1,inactive
6,CNCc1ccccc1,inactive
7,COc1ccc(C(=O)NCc2ccc(OCCN(C)C)cc2)cc1OC,inactive
8,C=CCNC(N)=S,inactive
9,NS(=O)(=O)c1cc(-c2nn[nH]n2)c(NCc2cccs2)cc1Cl,inactive
10,CCOc1ccc(C(=O)OCCN(CC)CC)cc1,inactive
11,Cc1c(N(C)C)c(=O)n(-c2ccccc2)n1C,inactive
12,CCc1cccc(CC)c1NC(=O)CN(CC(=O)O)CC(=O)O,inactive
13,COC(=O)c1cccnc1,inactive
14,Cc1ccc(S(=O)(=O)NC(=O)NC2CCCCCCC2)cc1,inactive
15,CCCCCCCCCCCCCCCCC(C(=O)O)C(O)(CC(=O)O)C(=O)O (stereo unspecified),inactive
16,Cn1c(=O)c2c(ncn2CCO)n(C)c1=O,inactive
17,CCCC(O)C(CC)CO (stereo unspecified),inactive
18,CCCCCC(N)=O,inactive

row,SMILES,Potency
1,O=C(O)c1ccc[n+]([O-])c1,inactive
2,CC(CSC(=O)c1ccccc1)C(=O)N1C[C@@H](Sc2ccccc2)C[C@H]1C(=O)O (stereo partly specified),inactive
3,CCOc1cc(NC(C)=O)ccc1C(=O)OC,inactive
4,C[C@@H](N)C(=O)O,inactive
5,NS(=O)(=O)c1cc2c(cc1C(F)(F)F)NCNS2(=O)=O,inactive
6,NC(=O)NS(=O)(=O)c1ccc(N)cc1,inactive
7,O=C(O)c1ccccc1C(=O)Nc1ccc(S(=O)(=O)Nc2nccs2)cc1,inactive
8,CC(=O)NS(=O)(=O)c1ccc(N)cc1,inactive
9,O=C(O)Cn1c(C(=O)Nc2nc(-c3ccccc3Cl)cs2)cc2ccccc21,inactive
10,CC(O)CCCCn1c(=O)c2c(ncn2C)n(C)c1=O (stereo unspecified),inactive
11,CCCCCCCCCCCCCCCCN,inactive
12,CN1CCCN=C1COC(=O)C(O)(c1ccccc1)C1CCCCC1 (stereo unspecified),inactive
13,NS(=O)(=O)c1ccc(C(=O)O)cc1,inactive
14,Cn1c([N+](=O)[O-])cnc1COC(N)=O,inactive
15,O=C(O)c1ccccc1OP(=O)(O)O,inactive
16,c1ccc2[nH]ccc2c1,inactive
17,O=C(OOC(=O)c1ccccc1)c1ccccc1,inactive
